Source: PubChem BioAssay AID1159580 (chemical genetic matrix, 2015)
Out of some 5,500 compounds screened, about 2,000 (36%) were called active. Inconclusive results (about 18%) are left out. Rule as the data show it: active = normalized growth mostly below about 0.91 (no sharp cut-off); inconclusive = no clear call, values can overlap the other calls; inactive = mostly above about 0.92. This is one part of the list.

Assay: chemical genetic growth profiling, strain panel (AID 1159580);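 also: tested at 20 µM; growth read once vehicle control cultures reached saturation at 30 °C; 1 = growth at the plate median or of vehicle wells; lower values mean less growth of the strain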
Conditions: growth OD
[1] = S. cerevisiae deletion strains, locus YAL013W, strain DEP1, stronger effect = lower value
[2] = S. cerevisiae deletion strains, locus YBR229C, strain ROT2, stronger effect = lower value
[3] = S. cerevisiae deletion strains, locus YDL101C, strain DUN1, stronger effect = lower value
[4] = S. cerevisiae deletion strains, locus YDR150W, strain NUM1, stronger effect = lower value
[5] = S. cerevisiae deletion strains, locus YEL061C, strain CIN8, stronger effect = lower value
[6] = S. cerevisiae deletion strains, locus YGR078C, strain PAC10, stronger effect = lower value
[7] = S. cerevisiae deletion strains, locus YHR030C, strain SLT2, stronger effect = lower value
[8] = S. cerevisiae deletion strains, locus YHR087W, strain rtc3, stronger effect = lower value
[9] = S. cerevisiae deletion strains, locus YJR043C, strain POL32, stronger effect = lower value
[10] = S. cerevisiae deletion strains, locus YJR075W, strain HOC1, stronger effect = lower value
[11] = S. cerevisiae deletion strains, locus YKL190W, strain CNB1, stronger effect = lower value
[12] = S. cerevisiae deletion strains, locus YLR039C, strain RIC1, stronger effect = lower value
[13] = S. cerevisiae deletion strains, locus YLR058C, strain SHM2 (second series), stronger effect = lower value
[14] = S. cerevisiae deletion strains, locus YLR085C, strain ARP6, stronger effect = lower value
[15] = S. cerevisiae deletion strains, locus YLR262C, strain YPT6, stronger effect = lower value
[16] = S. cerevisiae deletion strains, locus YML094W, strain GIM5, stronger effect = lower value
[17] = S. cerevisiae deletion strains, locus YMR219W, strain ESC1, stronger effect = lower value
[18] = S. cerevisiae deletion strains, locus YMR263W, strain SAP30, stronger effect = lower value
[19] = S. cerevisiae deletion strains, locus YNL153C, strain GIM3, stronger effect = lower value
[20] = S. cerevisiae deletion strains, locus YNL298W, strain CLA4 (second series), stronger effect = lower value
[21] = S. cerevisiae deletion strains, locus YNL322C, strain KRE1, stronger effect = lower value
[22] = S. cerevisiae deletion strains, locus YNR030W, strain Alg12, stronger effect = lower value
[23] = S. cerevisiae deletion strains, locus YOL006C, strain TOP1, stronger effect = lower value
[24] = S. cerevisiae deletion strains, locus YPL055C, strain LGE1, stronger effect = lower value
[25] = S. cerevisiae deletion strains, locus YPL241C, strain CIN2, stronger effect = lower value
[26] = S. cerevisiae deletion strains, locus YPR135W, strain CTF4, stronger effect = lower value

Measured: normalized growth

BrC12CC3CC(CC(C3)C1)C2
inactive: [1] 1 | [2] 1.02 | [3] 1.01 | [4] 0.961 | [5] 1.01 | [6] 0.997 | [7] 1.05 | [8] 0.971 | [9] 1.02 | [10] 1.03 | [11] 1 | [12] 1.02 | [13] 1.02 | [14] 1.01 | [15] 1.02 | [16] 0.997 | [17] 1 | [18] 0.975 | [19] 1.02 | [20] 0.996 | [21] 1.01 | [22] 0.999 | [23] 1.01 | [24] 1.03 | [25] 1 | [26] 0.99

CC1CC2C(C(O)CC3(C)C2CCC3(O)C(=O)COC(=O)CCC(=O)O)C2(C)C=CC(=O)C=C12 (stereo unspecified)
inactive: S. cerevisiae deletion strains, locus YBR021W, strain FUR4, stronger effect = lower value 1.08 | [2] 1 | S. cerevisiae deletion strains, locus YCL029C, strain bik1, stronger effect = lower value 0.97 | S. cerevisiae deletion strains, locus YDL035C, strain GPR1, stronger effect = lower value 1.01 | S. cerevisiae deletion strains, locus YDL074C, strain BRE1, stronger effect = lower value 1.01 | [3] 1.01 | S. cerevisiae deletion strains, locus YDL185W, strain tfp1, stronger effect = lower value 0.959 | S. cerevisiae deletion strains, locus YDL192W, strain arf1, stronger effect = lower value 0.982 | S. cerevisiae deletion strains, locus YDR101C, strain arx1, stronger effect = lower value 0.993 | [4] 1 | S. cerevisiae deletion strains, locus YDR162C, strain NBP2, stronger effect = lower value 1.02 | S. cerevisiae deletion strains, locus YDR318W, strain mcm21, stronger effect = lower value 0.989 | S. cerevisiae deletion strains, locus YDR388W, stronger effect = lower value 0.997 | S. cerevisiae deletion strains, locus YDR502C, strain sam2, stronger effect = lower value 0.982 | [5] 1.01 | S. cerevisiae deletion strains, locus YER110C, stronger effect = lower value 0.977 | S. cerevisiae deletion strains, locus YER155C, strain BEM2, stronger effect = lower value 1.01 | S. cerevisiae deletion strains, locus YER167W, strain BCK2, stronger effect = lower value 1.01 | S. cerevisiae deletion strains, locus YGL078C, strain dbp3, stronger effect = lower value 0.984 | S. cerevisiae deletion strains, locus YGL086W, strain mad1, stronger effect = lower value 1 | S. cerevisiae deletion strains, locus YGL248W, strain PDE1, stronger effect = lower value 1.01 | S. cerevisiae deletion strains, locus YGR135W, strain pre9, stronger effect = lower value 0.982 | S. cerevisiae deletion strains, locus YGR252W, strain gcn5, stronger effect = lower value 0.992 | [7] 0.987 | S. cerevisiae deletion strains, locus YHR079C, strain IRE1 (second series), stronger effect = lower value 0.979 | S. cerevisiae deletion strains, locus YHR094C, strain hxt1, stronger effect = lower value 0.994 | S. cerevisiae deletion strains, locus YHR129C, strain ARP1, stronger effect = lower value 0.999 | S. cerevisiae deletion strains, locus YHR200W, strain rpn10, stronger effect = lower value 0.987 | S. cerevisiae deletion strains, locus YIL066C, strain RNR3, stronger effect = lower value 1.03 | S. cerevisiae deletion strains, locus YIL073C, strain SPO22, stronger effect = lower value 0.973 | S. cerevisiae deletion strains, locus YIL125W, strain kgd1, stronger effect = lower value 0.983 | S. cerevisiae deletion strains, locus YIR030C, strain dcg1, stronger effect = lower value 0.978 | S. cerevisiae deletion strains, locus YJL095W, strain BCK1, stronger effect = lower value 1.05 | S. cerevisiae deletion strains, locus YJL134W, strain LCB3, stronger effect = lower value 0.999 | S. cerevisiae deletion strains, locus YJL168C, strain set2, stronger effect = lower value 0.979 | S. cerevisiae deletion strains, locus YJL187C, strain SWE1 (second series), stronger effect = lower value 1.02 | [9] 1.04 | [10] 1 | S. cerevisiae deletion strains, locus YKL009W, strain mrt4, stronger effect = lower value 0.97 | S. cerevisiae deletion strains, locus YKL068W, stronger effect = lower value 0.968 | S. cerevisiae deletion strains, locus YKL085W, strain MDH1 (second series), stronger effect = lower value 0.994 | S. cerevisiae deletion strains, locus YKL085W, strain MDH1, stronger effect = lower value 0.994 | S. cerevisiae deletion strains, locus YKR001C, strain vps1, stronger effect = lower value 0.984 | [12] 1.03 | S. cerevisiae deletion strains, locus YLR058C, strain SHM2, stronger effect = lower value 0.999 | S. cerevisiae deletion strains, locus YLR102C, strain apc9, stronger effect = lower value 0.991 | [15] 0.98 | S. cerevisiae deletion strains, locus YLR268W, strain sec22, stronger effect = lower value 0.99 | S. cerevisiae deletion strains, locus YLR330W, strain CHS5, stronger effect = lower value 0.987 | S. cerevisiae deletion strains, locus YLR342W, strain FKS1 (second series), stronger effect = lower value 1.04 | S. cerevisiae deletion strains, locus YLR371W, strain rom2, stronger effect = lower value 0.979 | S. cerevisiae deletion strains, locus YLR418C, strain cdc73, stronger effect = lower value 1.02 | S. cerevisiae deletion strains, locus YML016C, strain PPZ1, stronger effect = lower value 1.01 | S. cerevisiae deletion strains, locus YML032C, strain rad52, stronger effect = lower value 1 | S. cerevisiae deletion strains, locus YML124C, strain tub3, stronger effect = lower value 0.987 | S. cerevisiae deletion strains, locus YMR078C, strain ctf18, stronger effect = lower value 0.979 | S. cerevisiae deletion strains, locus YMR223W, strain ubp8, stronger effect = lower value 0.981 | [18] 1.02 | S. cerevisiae deletion strains, locus YMR307W, strain GAS1, stronger effect = lower value 1.13 | S. cerevisiae deletion strains, locus YNL067W, strain RPL9B, stronger effect = lower value 1.03 | [19] 1.03 | S. cerevisiae deletion strains, locus YNL233W, strain BNI4, stronger effect = lower value 1.04 | S. cerevisiae deletion strains, locus YNL250W, strain rad50, stronger effect = lower value 0.966 | S. cerevisiae deletion strains, locus YNL271C, strain bni1, stronger effect = lower value 0.999 | S. cerevisiae deletion strains, locus YNL298W, strain CLA4, stronger effect = lower value 0.993 | S. cerevisiae deletion strains, locus YNL307C, strain MCK1, stronger effect = lower value 0.987 | [21] 1.01 | S. cerevisiae deletion strains, locus YNR052C, strain pop2, stronger effect = lower value 0.982 | S. cerevisiae deletion strains, locus YOL012C, strain htz1 0.933 | S. cerevisiae deletion strains, locus YOL147C, strain pex11, stronger effect = lower value 0.993 | S. cerevisiae deletion strains, locus YOR061W, strain CKA2, stronger effect = lower value 1 | S. cerevisiae deletion strains, locus YOR069W, strain VPS5, stronger effect = lower value 1 | S. cerevisiae deletion strains, locus YOR136W, strain idh2, stronger effect = lower value 0.99 | S. cerevisiae deletion strains, locus YOR144C, strain elg1, stronger effect = lower value 1 | S. cerevisiae deletion strains, locus YOR184W, strain ser1, stronger effect = lower value 1.01 | S. cerevisiae deletion strains, locus YOR316C, strain cot1, stronger effect = lower value 1 | S. cerevisiae deletion strains, locus YPR119W, strain clb2, stronger effect = lower value 0.986 | S. cerevisiae deletion strains, locus YPR141C, strain kar3, stronger effect = lower value 0.972 | S. cerevisiae deletion strains, locus YPR163C, strain tif3, stronger effect = lower value 0.985 | S. cerevisiae deletion strains, locus YPR167C, strain met16, stronger effect = lower value 0.969 | S. cerevisiae deletion strains, strain wtn01, stronger effect = lower value 0.995 | S. cerevisiae strains, strain wild type, stronger effect = lower value 1.01

O=C(Nc1ccc(Cl)cc1Cl)c1cnccn1
active: [7] 0.606 | [11] 0.862 | [12] 0.788 | [14] 0.656
inactive: [1] 0.943 | [2] 0.963 | S. cerevisiae deletion strains, locus YCL061C, strain MRC1, stronger effect = lower value 0.98 | [3] 0.982 | S. cerevisiae deletion strains, locus YDL134C, strain PPH21, stronger effect = lower value 0.989 | [4] 0.989 | [5] 0.95 | [6] 0.991 | [8] 0.973 | [9] 1.01 | [10] 1.01 | [13] 0.975 | [15] 0.87 | [16] 0.91 | [17] 0.99 | [18] 0.966 | [19] 0.98 | [20] 0.911 | [21] 0.986 | [22] 0.94 | [23] 0.773 | [24] 0.9 | [25] 0.9 | [26] 0.768
